Of roughly 8,800 targets only a part is listed; those with a hit were picked by preference. About 0.5% of all pairs of compound and target were hits. Unmarked numbers belong to inactive results.
Key:
Test in all cases: log2 fold change, soluble protein after heating vs DMSO (PISA); higher = thermal stabilisation; K562 lysate, 10 uM; active = over 0.2 and 3.5 SD of the protein, either way, in both replicates (recomputed)
erlotinib = compound: C#Cc1cccc(Nc2ncnc3cc(OCCOC)c(OCCOC)cc23)c1 [erlotinib]
Outline: (§1)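 Dounce homogenisation of K562 pellets in PBS pH 7.4 with 1 mM MgCl2 produced a crude extract, used at 1 mg/mL protein. Exposure to 10 μM compound lasted 30 min, and aliquots were then heated for 3 min across 48°C-58°C, pooled and brought to 0.5% NP-40 at 4°C. The supernatant after 21,000xg for 90 min was quantified by TMTpro 16plex LC-MS/MS with channel sums equalised. Duplicate values are given as log-two fold change in thermal stability relative to solvent controls.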

[1] = compound: C/C(=N\NC(=O)C1=CC(=CC=C1)S(=O)(=O)N2CCOCC2)/C3=C(C=CC(=C3)Cl)O
Outline: as §1

[2] = compound: C1=CC(=CC=C1C2=NC3=C(N2)C=C(C=C3)C(=O)N)OC4=CC=C(C=C4)Cl
Outline: as §1

[3] = compound: C1=CC2=C(C=CC(=C2)/C=C\3/C(=O)NC(=NCC4=CC=CS4)S3)N=C1
Outline: as §1

[4] = compound: C1=CC2=NC=CN=C2C=C1/C=C/3\C(=O)NC(=O)S3
Outline: as §1

[5] = compound: C1=CC=C(C=C1)C2=NC(=C(N2)C3=CC=NC=C3)C4=CC(=C(C=C4)Cl)O
Outline: as §1

[6] = compound: C1=CC=C2C(=C1)C3=NNC4=CC=CC(=C43)C2=O
Outline: as §1

[7] = compound: C1CCN(C1)C(=O)NC2=CC=CC(=C2)NC3=NC=C(C(=N3)NCCC4=CN=CN4)Br
Outline: as §1

[8] = compound: C1CN(CCC1(CC2=CC=C(C=C2)Cl)N)C3=NC=NC4=C3C=CN4
Outline: as §1

IRAK-1-4 Inhibitor I = compound: C1COCCN1CCN2C3=CC=CC=C3N=C2NC(=O)C4=CC(=CC=C4)[N+](=O)[O-] [IRAK-1-4 Inhibitor I]
Outline: as §1

Sequence of UniProt P55160 (P55160 whole entry, looked up): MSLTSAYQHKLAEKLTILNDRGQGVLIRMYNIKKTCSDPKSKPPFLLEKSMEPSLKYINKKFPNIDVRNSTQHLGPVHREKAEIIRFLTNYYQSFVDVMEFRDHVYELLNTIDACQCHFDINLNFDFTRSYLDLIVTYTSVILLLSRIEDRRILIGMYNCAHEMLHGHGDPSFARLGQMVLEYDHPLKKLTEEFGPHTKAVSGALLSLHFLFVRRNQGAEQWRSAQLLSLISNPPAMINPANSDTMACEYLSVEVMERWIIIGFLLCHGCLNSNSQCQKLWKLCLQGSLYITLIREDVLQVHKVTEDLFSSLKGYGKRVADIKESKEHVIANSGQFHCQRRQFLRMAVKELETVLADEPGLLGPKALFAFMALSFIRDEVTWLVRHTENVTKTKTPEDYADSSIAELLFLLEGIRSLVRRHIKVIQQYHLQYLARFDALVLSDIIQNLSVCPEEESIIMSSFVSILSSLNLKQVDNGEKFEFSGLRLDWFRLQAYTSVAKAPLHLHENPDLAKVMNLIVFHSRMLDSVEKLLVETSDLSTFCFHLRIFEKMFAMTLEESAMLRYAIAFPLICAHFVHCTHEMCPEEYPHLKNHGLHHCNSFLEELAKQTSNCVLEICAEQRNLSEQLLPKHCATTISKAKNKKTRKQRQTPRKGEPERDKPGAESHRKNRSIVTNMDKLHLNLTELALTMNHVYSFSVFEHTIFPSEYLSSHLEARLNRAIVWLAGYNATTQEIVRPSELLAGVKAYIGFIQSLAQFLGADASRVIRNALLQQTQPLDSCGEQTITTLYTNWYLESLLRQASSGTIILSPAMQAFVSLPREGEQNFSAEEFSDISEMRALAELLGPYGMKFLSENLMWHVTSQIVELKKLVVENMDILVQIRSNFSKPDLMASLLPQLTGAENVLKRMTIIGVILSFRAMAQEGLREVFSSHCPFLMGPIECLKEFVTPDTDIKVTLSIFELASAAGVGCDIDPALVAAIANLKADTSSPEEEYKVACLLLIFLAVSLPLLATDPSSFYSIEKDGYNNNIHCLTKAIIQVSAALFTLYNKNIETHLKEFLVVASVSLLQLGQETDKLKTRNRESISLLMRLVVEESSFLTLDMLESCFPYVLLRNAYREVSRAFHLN
Sequence of UniProt Q92621 (Q92621 whole entry, looked up): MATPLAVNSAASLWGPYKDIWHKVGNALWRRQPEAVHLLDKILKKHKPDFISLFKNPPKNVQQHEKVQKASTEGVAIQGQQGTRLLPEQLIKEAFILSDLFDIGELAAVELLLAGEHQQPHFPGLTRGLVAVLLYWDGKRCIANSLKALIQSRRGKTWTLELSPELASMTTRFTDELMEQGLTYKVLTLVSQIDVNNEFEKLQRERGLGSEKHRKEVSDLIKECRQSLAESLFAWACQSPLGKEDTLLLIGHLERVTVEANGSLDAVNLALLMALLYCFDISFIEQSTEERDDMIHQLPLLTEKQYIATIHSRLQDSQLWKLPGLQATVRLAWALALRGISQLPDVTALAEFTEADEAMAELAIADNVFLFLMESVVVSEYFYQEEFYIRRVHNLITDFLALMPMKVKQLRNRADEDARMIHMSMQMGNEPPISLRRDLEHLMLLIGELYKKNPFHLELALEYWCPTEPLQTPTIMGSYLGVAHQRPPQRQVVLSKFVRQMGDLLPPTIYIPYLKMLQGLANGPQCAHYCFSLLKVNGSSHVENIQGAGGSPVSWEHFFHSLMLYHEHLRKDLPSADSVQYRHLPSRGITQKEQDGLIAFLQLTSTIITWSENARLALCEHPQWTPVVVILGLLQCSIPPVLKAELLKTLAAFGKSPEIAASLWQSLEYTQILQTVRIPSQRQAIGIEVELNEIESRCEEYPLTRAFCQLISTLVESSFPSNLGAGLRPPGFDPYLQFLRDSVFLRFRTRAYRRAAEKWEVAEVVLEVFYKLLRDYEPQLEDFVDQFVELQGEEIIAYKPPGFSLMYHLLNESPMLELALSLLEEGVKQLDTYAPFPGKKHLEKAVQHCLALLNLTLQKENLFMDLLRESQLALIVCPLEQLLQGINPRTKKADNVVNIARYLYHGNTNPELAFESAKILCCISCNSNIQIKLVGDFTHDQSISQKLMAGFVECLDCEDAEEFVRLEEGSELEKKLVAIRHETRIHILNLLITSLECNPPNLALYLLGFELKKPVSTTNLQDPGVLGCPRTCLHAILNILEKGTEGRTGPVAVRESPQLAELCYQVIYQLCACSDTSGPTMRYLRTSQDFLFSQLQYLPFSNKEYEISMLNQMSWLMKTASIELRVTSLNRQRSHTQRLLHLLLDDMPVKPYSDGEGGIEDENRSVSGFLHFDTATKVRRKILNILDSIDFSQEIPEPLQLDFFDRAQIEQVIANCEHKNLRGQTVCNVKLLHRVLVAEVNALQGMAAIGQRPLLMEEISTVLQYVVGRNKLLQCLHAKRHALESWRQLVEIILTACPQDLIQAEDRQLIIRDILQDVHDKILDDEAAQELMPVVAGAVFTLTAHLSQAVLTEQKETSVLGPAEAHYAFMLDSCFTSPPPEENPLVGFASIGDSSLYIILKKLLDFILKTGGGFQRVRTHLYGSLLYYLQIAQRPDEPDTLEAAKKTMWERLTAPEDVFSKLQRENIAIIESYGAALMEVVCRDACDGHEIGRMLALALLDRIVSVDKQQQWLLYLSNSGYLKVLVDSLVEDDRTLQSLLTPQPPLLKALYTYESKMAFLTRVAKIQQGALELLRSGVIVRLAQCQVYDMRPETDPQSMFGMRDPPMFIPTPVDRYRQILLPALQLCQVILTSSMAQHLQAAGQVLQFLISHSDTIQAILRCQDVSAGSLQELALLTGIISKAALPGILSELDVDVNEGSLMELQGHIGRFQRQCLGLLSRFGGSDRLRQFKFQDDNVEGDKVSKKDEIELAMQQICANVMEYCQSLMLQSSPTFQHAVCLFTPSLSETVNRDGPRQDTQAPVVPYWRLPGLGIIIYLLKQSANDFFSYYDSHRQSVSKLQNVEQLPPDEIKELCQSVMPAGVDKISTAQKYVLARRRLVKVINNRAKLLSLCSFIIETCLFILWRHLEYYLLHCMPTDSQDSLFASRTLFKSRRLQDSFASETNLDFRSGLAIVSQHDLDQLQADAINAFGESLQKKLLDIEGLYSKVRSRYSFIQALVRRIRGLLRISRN
Sequence of UniProt Q13153 (Q13153 whole entry, looked up): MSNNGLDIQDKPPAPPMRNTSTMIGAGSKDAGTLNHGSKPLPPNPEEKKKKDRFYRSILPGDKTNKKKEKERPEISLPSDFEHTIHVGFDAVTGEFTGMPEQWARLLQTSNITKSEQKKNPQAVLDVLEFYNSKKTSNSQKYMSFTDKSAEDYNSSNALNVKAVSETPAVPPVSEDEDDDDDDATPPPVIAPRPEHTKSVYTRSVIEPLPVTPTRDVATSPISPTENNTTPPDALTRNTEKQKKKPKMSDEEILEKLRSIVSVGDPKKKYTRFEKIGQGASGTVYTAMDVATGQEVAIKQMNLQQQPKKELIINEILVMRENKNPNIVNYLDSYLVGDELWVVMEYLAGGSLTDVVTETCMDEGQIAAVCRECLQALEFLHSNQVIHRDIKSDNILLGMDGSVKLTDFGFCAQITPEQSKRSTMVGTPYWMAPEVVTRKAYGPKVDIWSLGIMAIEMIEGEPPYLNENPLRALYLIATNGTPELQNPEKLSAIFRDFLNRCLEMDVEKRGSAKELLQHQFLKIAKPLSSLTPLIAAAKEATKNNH
Sequence of UniProt O96013 (O96013 whole entry, looked up): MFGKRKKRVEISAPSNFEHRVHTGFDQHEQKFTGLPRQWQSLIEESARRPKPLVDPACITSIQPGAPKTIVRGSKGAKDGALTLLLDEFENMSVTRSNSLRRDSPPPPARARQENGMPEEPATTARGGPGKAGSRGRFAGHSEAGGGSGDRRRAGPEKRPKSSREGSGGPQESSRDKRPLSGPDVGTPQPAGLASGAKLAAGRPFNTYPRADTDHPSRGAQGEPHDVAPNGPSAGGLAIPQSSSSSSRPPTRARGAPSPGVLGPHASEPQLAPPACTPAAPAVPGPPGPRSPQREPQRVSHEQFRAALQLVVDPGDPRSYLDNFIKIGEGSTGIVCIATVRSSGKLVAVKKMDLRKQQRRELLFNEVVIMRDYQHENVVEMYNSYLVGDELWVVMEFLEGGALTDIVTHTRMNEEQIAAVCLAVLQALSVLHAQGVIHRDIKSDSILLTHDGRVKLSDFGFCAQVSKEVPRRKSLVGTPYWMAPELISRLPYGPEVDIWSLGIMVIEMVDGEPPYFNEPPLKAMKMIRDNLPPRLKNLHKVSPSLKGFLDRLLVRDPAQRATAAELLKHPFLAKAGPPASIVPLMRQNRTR
Sequence of UniProt Q9BZD4 (Q9BZD4 whole entry, looked up): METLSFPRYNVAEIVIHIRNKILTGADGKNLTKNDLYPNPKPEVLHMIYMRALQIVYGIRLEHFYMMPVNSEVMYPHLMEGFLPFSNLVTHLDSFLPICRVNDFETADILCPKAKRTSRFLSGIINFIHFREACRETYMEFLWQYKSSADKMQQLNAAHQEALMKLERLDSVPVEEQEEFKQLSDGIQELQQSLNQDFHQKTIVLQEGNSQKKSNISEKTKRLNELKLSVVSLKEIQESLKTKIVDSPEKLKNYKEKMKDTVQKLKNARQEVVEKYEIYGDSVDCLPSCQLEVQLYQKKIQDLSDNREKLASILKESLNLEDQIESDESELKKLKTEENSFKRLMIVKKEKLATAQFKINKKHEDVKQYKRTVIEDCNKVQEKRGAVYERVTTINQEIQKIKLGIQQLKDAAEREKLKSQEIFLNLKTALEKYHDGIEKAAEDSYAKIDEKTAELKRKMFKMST
Sequence of UniProt Q9Y5N5 (Q9Y5N5 whole entry, looked up, one chain of several): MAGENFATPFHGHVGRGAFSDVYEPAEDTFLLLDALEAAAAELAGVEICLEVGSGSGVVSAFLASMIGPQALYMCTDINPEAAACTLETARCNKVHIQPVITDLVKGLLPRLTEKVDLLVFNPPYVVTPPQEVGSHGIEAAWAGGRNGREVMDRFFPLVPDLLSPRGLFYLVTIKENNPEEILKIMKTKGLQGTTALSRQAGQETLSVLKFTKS

Target	log2 fold change (erlotinib)	log2 fold change [1]	log2 fold change [2]	log2 fold change [3]	log2 fold change [4]	log2 fold change [5]	log2 fold change [6]	log2 fold change [7]	log2 fold change [8]	log2 fold change (IRAK-1-4 Inhibitor I)
NEK9 (UniProt Q8TD19)	-0.008	0.038	-0.028	-0.022	-0.021	-0.013	0.154	0.083	-0.009	0.142
MRPS18A isoform 2 (UniProt Q9NVS2)	0.024	-0.038	0.038	0.112	-0.035	-0.053	-0.013	0.009	0.004	0.015
NBEAL2 (UniProt Q6ZNJ1)	0.032	0.011	-0.031	0.038	0.017	-0.004	-0.032	-0.012	0.024	-0.01
NMRAL1 (UniProt Q9HBL8)	0.008	0.012	-0.111	-0.011	-0.037	-0.054	0.141	0.024	0.001	-0.02
NOB1 (UniProt Q9ULX3)	0.011	-0.028	0.012	-0.016	-0.02	0.023	-0.016	-0.016	-0.027	0.011
NUMBL (UniProt Q9Y6R0)	0.031	0.028	0.175	-0.244	-0.025	-0.007	-0.038	-0.095	-0.045	-0.084
MTFP1 (UniProt Q9UDX5)	-0.006	0.092	0.035	0.041	-0.043	-0.003	0.081	-0.044	0.044	-0.058
NFATC1 (UniProt O95644)	-0.002	-0.431	0.045	-0.04	-0.02	0.065	0.009	0.044	0.092	0.077
NUP205 (UniProt Q92621)	0.03	-0.022	-0.018	0.049	-0.008	-0.013	-0.06	-0.009	0.035	0.005
NEXN (UniProt Q0ZGT2)	0.091	-0.011	-0.019	-0.067	-0.154	-0.144	-0.049	-0.255	0.28	-0.133
OSBPL3 isoform 2 (UniProt Q9H4L5)	0.292	0.206	0.038	0.079	-0.04	0.189	0.135	-0.001	-0.018	-0.183
NFKBIE (UniProt O00221)	0.014	-0.009	-0.117	0.059	-0.022	0.059	-0.026	-0.078	0.081	0.119
NLRP2 (UniProt Q9NX02)	0.004	-0.015	-0.002	-0.005	-0.013	-0.002	-0.021	0.01	-0.031	-0.043
MT-ND1 (UniProt P03886)	-0.061	-0.227	-0.14	0.055	-0.036	-0.005	0.061	-0.038	0.02	0.004
NARF (UniProt Q9UHQ1)	0.005	0.006	0.042	0.007	-0.005	0.004	0.004	-0.009	-0.021	-0.009
OLA1 (UniProt Q9NTK5)	0.038	0.031	0.029	-0.02	0.02	0.007	-0.048	0.022	0.02	-0.02
OTC (UniProt P00480)	0.09	0.138	-0.096	-0.121	-0.049	-0.074	-0.069	-0.074	-0.095	0.125
PARP14 (UniProt Q460N5)	0.06	-0.037	0.012	-0.032	0.081	0.005	-0.166	-0.025	0.062	-0.095
PAK1 (UniProt Q13153)	0.043	0.018	0.01	-0.017	0.01	-0.014	0.018	0.028	0.041	-0.007
NUF2 (UniProt Q9BZD4)	0.009	0.006	-0.012	0.03	-0.002	-0.047	-0.047	-0.039	-0.004	-0.039

Target	log2 fold change (erlotinib)	log2 fold change [1]	log2 fold change [2]	log2 fold change [3]	log2 fold change [4]	log2 fold change [5]	log2 fold change [6]	log2 fold change [7]	log2 fold change [8]	log2 fold change (IRAK-1-4 Inhibitor I)
NUP188 (UniProt Q5SRE5)	0.066	0.011	-0.01	0.004	-0.007	-0.03	-0.034	0.027	-0.003	0.023
NTPCR (UniProt Q9BSD7)	0.015	-0.263	-0.007	0.065	0.031	0.018	-0.045	0.025	0.046	-0.011
NCAPG2 (UniProt Q86XI2)	0.023	-0.026	-0.019	0.001	0.006	-0.004	-0.026	0.023	-0.016	0.004
NACC1 (UniProt Q96RE7)	-0.006	0.038	0.036	-0.023	-0.004	0.01	-0.011	0.023	-0.014	0.009
MVB12A (UniProt Q96EY5)	0.027	-0.049	0.022	-0.001	-0.024	-0.001	-0.046	-0.089	-0.003	-0.001
NUP98 (UniProt P52948)	-0.018	0.017	0.023	-0.026	0.005	-0.079	-0.004	0.015	0.021	0.002
NCOR1 (UniProt O75376)	0.011	-0.05	0.081	0.004	-0.014	-0.041	-0.001	0.009	0.019	0.022
NMT1 (UniProt P30419)	-0.027	-0.147	0.15	0.019	-0.021	-0.024	0.062	-0.012	-0.165	-0.027
PAK4 (UniProt O96013)	0	-0.076	0.072	0.052	-0.006	-0.005	0.335	0.469	0.124	-0.044
PARG (UniProt Q86W56)	0.009	-0.013	-0.062	0.008	-0.011	0.004	-0.013	0.003	-0.011	0.048
NT5DC2 isoform 2 (UniProt Q9H857)	0.027	0.008	0.068	0.03	0.505 (active)	-0.059	0.04	-0.015	0.036	0.002
MYD88 isoform 6 (UniProt Q99836)	-0.066	0.007	-0.011	-0.019	-0.019	-0.015	-0.025	0.032	-0.067	0.004
OTUD7B (UniProt Q6GQQ9)	0.028	-0.06	0.075	-0.026	-0.017	-0.006	-0.076	-0.002	0.032	-0.039
NFATC2IP (UniProt Q8NCF5)	0.001	0.026	-0.036	0.006	0.016	0.031	-0.071	0.013	-0.016	-0.009
NSUN7 (UniProt Q8NE18)	-0.037	-0.271	0.019	-0.095	0.198	-0.031	-0.087	-0.026	-0.042	0.068
NSA2 (UniProt O95478)	-0.015	-0.15	0.009	-0.102	-0.05	-0.002	-0.016	0.157	0.109	-0.006
NIT2 (UniProt Q9NQR4)	-0.048	0.001	0.014	0.009	0.007	-0.03	0.032	-0.006	0.015	0.067
NUSAP1 (UniProt Q9BXS6)	-0.011	-0.466	0.025	-0.008	-0.033	0.008	0.035	0.012	0.001	-0.005
N4BP2 (UniProt Q86UW6)	0.04	-0.029	-0.09	0.069	-0.015	0.001	0.106	-0.021	-0.068	-0.022
NEBL isoform 2 (UniProt O76041)	0	0.081	0.045	0.012	0.016	0.015	0.003	-0.007	-0.006	-0.005

Target	log2 fold change (erlotinib)	log2 fold change [1]	log2 fold change [2]	log2 fold change [3]	log2 fold change [4]	log2 fold change [5]	log2 fold change [6]	log2 fold change [7]	log2 fold change [8]	log2 fold change (IRAK-1-4 Inhibitor I)
NAA35 (UniProt Q5VZE5)	0.017	0.054	-0.023	0.115	0.021	0.01	-0.002	-0.026	-0.025	0.013
NOC2L (UniProt Q9Y3T9)	-0.036	-0.013	-0.018	-0.029	0.027	0.031	0.077	-0.009	-0.004	-0.046
NAP1L5 (UniProt Q96NT1)	-0.003	-0.023	0.017	-0.014	-0.014	0.084	-0.116	-0.057	0	-0.059
NCKAP1L (UniProt P55160)	0.005	-0.06	-0.006	0.196	0.055	-0.032	-0.156	0.06	0.084	0.06
PANK4 (UniProt Q9NVE7)	0.013	-0.012	0.003	0.051	0.033	0.003	-0.052	-0.002	0.018	0.018
MSI2 (UniProt Q96DH6)	-0.04	-0.277	0.035	-0.047	0.084	-0.034	-0.011	0.03	0.027	0.057
NF1 (UniProt P21359)	0.072	-0.031	-0.02	-0.056	-0.008	-0.003	-0.089	0.017	0	0.023
NGLY1 (UniProt Q96IV0)	0.022	-0.064	-0.031	-0.01	-0.009	0.009	-0.063	-0.001	-0.011	-0.024
NIPBL (UniProt Q6KC79)	-0.025	0.044	-0.003	0.009	0.005	-0.013	0.003	-0.014	0.007	-0.043
NDUFAF5 (UniProt Q5TEU4)	-0.001	0.027	0.016	0.021	-0.022	0.009	0.11	0.193	-0.056	0.07
N6AMT1 (UniProt Q9Y5N5)	0.022	-0.053	-0.082	0.02	-0.097	0.013	-0.272	0.005	-0.013	-0.022
NUMB (UniProt P49757)	-0.029	0.01	0.044	-0.052	-0.009	-0.009	-0.029	-0.107	-0.043	0.022
NSL1 (UniProt Q96IY1)	0.01	-0.004	0.015	-0.001	-0.002	0.01	0.077	0.001	-0.015	0.026
NCAPH2 (UniProt Q6IBW4)	-0.031	-0.085	0.011	-0.012	0.026	0	-0.005	-0.038	0.042	0.009
MTA1 (UniProt Q13330)	0.006	0	0.013	0.017	-0.036	0	-0.035	0.002	-0.008	0.015
OGFOD2 (UniProt Q6N063)	0.034	-0.151	-0.093	-0.074	0.022	-0.034	0.001	0.003	0.006	-0.04
MYO1C (UniProt O00159)	-0.002	-0.005	0.003	0.017	0.006	0.047	-0.003	-0.021	-0.032	-0.055
NOSIP (UniProt Q9Y314)	0.012	-0.001	0.023	0.022	0.011	0.025	-0.019	0.003	0.022	0.01
NSUN2 (UniProt Q08J23)	0.004	0.04	-0.018	0.006	0.004	-0.006	-0.016	0.033	-0.018	-0.002

From the supplement of paper PMC10849652
